Read-out in assay [1]: Macrophage colony-stimulating factor (MCSF), CSF1 (gene 1435)
In words: BSK_hDFCGF_MCSF: BioMAP Diversity Plus: hDFCGF Assay for Macrophage colony-stimulating factor (MCSF) Biomarker Activity (AID 2283060). The settings on record: primary human foreskin fibroblasts; actives raise or lower the signal. A digest of the protocol: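 ELISA read-out of M-CSF in human dermal foreskin fibroblast cultures, 24 h after chemical dosing; gain or loss of signal fitted bidirectionally relative to DMSO baseline.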

Assay [2] can be described thus: BSK_hDFCGF_SRB: Viability Assessment in the BioMAP Diversity Plus: hDFCGF Assay (AID 2283061).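 Note: cells exposed to compound for 24 h before the read.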 The following applies: primary human foreskin fibroblasts. A digest of the protocol: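 Primary human foreskin fibroblasts; 24 h post-dose; fixed 10% TCA, stained 0.1% SRB, A560 read; total protein as overt cytotoxicity measure; curves fit bidirectionally vs DMSO control.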

Read-out in assay [3]: TIMP metallopeptidase inhibitor 1 (TIMP1), TIMP1 (gene 7076)
In words: BSK_hDFCGF_TIMP1: BioMAP Diversity Plus: hDFCGF Assay for TIMP metallopeptidase inhibitor 1 (TIMP1) Biomarker Activity (AID 2283062). The following applies: primary human foreskin fibroblasts; actives raise or lower the signal. In short, it runs like this:
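ELISA readout of TIMP-1 from human dermal foreskin fibroblast cultures 24 h post-dosing. Curves were fitted in both directions against DMSO baseline, with SRB total-protein staining in parallel cultures as a cytotoxicity check.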

Read-out in assay [4]: Monokine induced gamma interferon (MIG), CXCL9 (gene 4283)
Put plainly: BSK_hDFCGF_MIG: BioMAP Diversity Plus: hDFCGF Assay for Monokine induced gamma interferon (MIG) Biomarker Activity (AID 2283063). The following applies: primary human foreskin fibroblasts; actives raise or lower the signal. A digest of the protocol: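 Fibroblasts (human foreskin, primary) dosed, 24 h, MIG by ELISA; fit bidirectional vs DMSO.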

Read-out in assay [5]: Matrix Metallopeptidase 1 (MMP1), MMP1 (gene 4312)
Put plainly: BSK_hDFCGF_MMP1: BioMAP Diversity Plus: hDFCGF Assay for Matrix Metallopeptidase 1 (MMP1) Biomarker Activity (AID 2283064). The following applies: primary human foreskin fibroblasts; actives raise or lower the signal. A digest of the protocol:
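Primary human foreskin fibroblasts exposed to chemicals for 24 h; MMP1 measured by ELISA. Cytotoxicity tracked by SRB staining in parallel cultures; bidirectional fit relative to DMSO.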

Read-out in assay [6]: Plasminogen activator inhibitor-1 (PAI1), SERPINE1 (gene 5054)
In words: BSK_hDFCGF_PAI1: BioMAP Diversity Plus: hDFCGF Assay for Plasminogen activator inhibitor-1 (PAI1) Biomarker Activity (AID 2283066). The settings on record: primary human foreskin fibroblasts; actives raise or lower the signal. A digest of the protocol: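 Human foreskin fibroblasts in the hDFCGF system were dosed with compound for 24 h; PAI-1 was quantified by ELISA. Bidirectional curve fitting used DMSO as negative control and baseline.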

Read-out in assay [7]: Intercellular Adhesion Molecule 1 (ICAM1), ICAM1 (gene 3383)
Put plainly: BSK_KF3CT_ICAM1: BioMAP Diversity Plus: KF3CT Assay for Intercellular Adhesion Molecule 1 (ICAM1) Biomarker Activity (AID 2283067). The settings on record: primary human keratinocytes with fibroblasts; actives raise or lower the signal. In short, it runs like this:
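ELISA readout of ICAM-1; KF3CT human skin co-culture (keratinocytes + foreskin fibroblasts), 24 h post-dose; gain/loss fit vs DMSO baseline.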

Read-out in assay [8]: Interferon-gamma inducible Protein 10 (IP10), CXCL10 (gene 3627)
Put plainly: BSK_KF3CT_IP10: BioMAP Diversity Plus: KF3CT Assay for Interferon-gamma inducible Protein 10 (IP10) Biomarker Activity (AID 2283068). The following applies: primary human keratinocytes with fibroblasts; actives raise or lower the signal. A digest of the protocol: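 In a primary skin co-culture of keratinocytes and fibroblasts, IP-10 is quantified by ELISA at 24 h after dosing. SRB staining of parallel wells monitors overt toxicity. Curves are fitted both directions against DMSO.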

Assay [9] is described as follows: BSK_KF3CT_SRB: Viability Assessment in the BioMAP Diversity Plus: KF3CT Assay (AID 2283069).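 Note: total protein by sulforhodamine B staining as a cytotoxicity measure; read 24 h after compound addition.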 The following applies: primary human keratinocytes with fibroblasts. In short, it runs like this: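 Human keratinocyte and foreskin fibroblast co-culture exposed to chemical for 24 h. Total protein measured in parallel cultures by 0.1% sulforhodamine B staining after 10% TCA fixation, read at 560 nm; bidirectional fit relative to DMSO.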

Read-out in assay [10]: Interleukin-1 alpha (IL1a), IL1A (gene 3552)
Put plainly: BSK_KF3CT_IL1a: BioMAP Diversity Plus: KF3CT Assay for Interleukin-1 alpha (IL1a) Biomarker Activity (AID 2283070). The settings on record: primary human keratinocytes with fibroblasts; actives raise or lower the signal. A digest of the protocol: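 Primary human keratinocyte plus foreskin fibroblast co-culture, dosed and measured at 24 h in 96-well plates. IL-1a level quantified by ELISA; bidirectional fit relative to DMSO.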

Read-out in assay [11]: TIMP metallopeptidase inhibitor 2 (TIMP2), TIMP2 (gene 7077)
Put plainly: BSK_KF3CT_TIMP2: BioMAP Diversity Plus: KF3CT Assay for TIMP metallopeptidase inhibitor 2 (TIMP2) Biomarker Activity (AID 2283071). The settings on record: primary human keratinocytes with fibroblasts; actives raise or lower the signal. In short, it runs like this:
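Human primary keratinocyte/foreskin fibroblast co-culture dosed with chemical and sampled at 24 h. TIMP-2 levels quantified by ELISA; bidirectional fitting against DMSO negative control as baseline.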

Read-out in assay [12]: Transforming growth factor beta 1 (TGFb1), TGFB1 (gene 7040)
Put plainly: BSK_KF3CT_TGFb1: BioMAP Diversity Plus: KF3CT Assay for Transforming growth factor beta 1 (TGFb1) Biomarker Activity (AID 2283072). The following applies: primary human keratinocytes with fibroblasts; actives raise or lower the signal. A digest of the protocol:
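Human keratinocyte plus foreskin fibroblast primary co-culture, dosed with chemical for 24 h. TGF-b1 quantified by ELISA. Activity fitted bidirectionally against DMSO negative control as baseline.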

Read-out in assay [13]: C-C motif chemokine 2 (Homo sapiens) (UniProt P13500)
In words: BSK_KF3CT_MCP1: BioMAP Diversity Plus: KF3CT Assay for Monocyte Chemoattractant Protein 1 (MCP1/CCL2) Biomarker Activity (AID 2283073). The settings on record: primary human keratinocytes with fibroblasts; actives raise or lower the signal. In short, it runs like this:
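KF3CT skin co-culture (keratinocytes/foreskin fibroblasts), 24 h post-dose; MCP-1 by ELISA; gain/loss of signal fit bidirectionally vs DMSO baseline.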

Read-out in assay [14]: Matrix Metallopeptidase 9 (MMP9), MMP9 (gene 4318)
In words: BSK_KF3CT_MMP9: BioMAP Diversity Plus: KF3CT Assay for Matrix Metallopeptidase 9 (MMP9) Biomarker Activity (AID 2283074).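 For AC50: MMP9 protein level quantified by ELISA in the co-culture.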 The following applies: primary human keratinocytes with fibroblasts; actives raise or lower the signal. A digest of the protocol:
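Human keratinocyte and foreskin fibroblast co-culture exposed to chemicals for 24 h; MMP9 biomarker measured by ELISA, bidirectional fitting relative to DMSO; cytotoxicity tracked by SRB total protein staining in parallel cultures.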

Read-out in a further assay: CD40, CD40 (gene 958)
In words: BSK_LPS_CD40: BioMAP Diversity Plus: LPS Assay for CD40 Biomarker Activity (AID 2283076). The settings on record: primary human HUVEC with PBMC; actives raise or lower the signal. In short, it runs like this: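 ELISA readout of CD40 in HUVEC/PBMC co-culture (BSK_LPS system), 24 h post-dosing; bidirectional curve fit, DMSO baseline; parallel SRB total-protein staining for cytotoxicity.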

Read-out in assay [15]: E-selectin (Homo sapiens) (UniProt P16581)
In words: BSK_LPS_Eselectin: BioMAP Diversity Plus: LPS Assay for Eselectin Biomarker Activity (AID 2283077). The following applies: primary human HUVEC with PBMC; actives raise or lower the signal. A digest of the protocol:
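ELISA readout of E-selectin, 24 h post-dose, HUVEC + PBMC co-culture (LPS system). Gain or loss of signal vs DMSO baseline, bidirectional fit.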

Read-out in assay [16]: Interleukin-8 (IL8), CXCL8 (gene 3576)
In words: BSK_LPS_IL8: BioMAP Diversity Plus: LPS Assay for Interleukin-8 (IL8) Biomarker Activity (AID 2283078). The following applies: primary human HUVEC with PBMC; actives raise or lower the signal. In short, it runs like this: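 HUVEC + PBMC co-culture, LPS-activated; test chemicals dosed, IL-8 read by ELISA at 24 h. Bidirectional curve fit vs DMSO baseline (gain or loss of signal).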

The nature of assay [17]: BSK_LPS_SRB: Viability Assessment in the BioMAP Diversity Plus: LPS Assay (AID 2283079).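 Note: total protein by sulforhodamine B absorbance as a cytotoxicity measure; measured one day after compound addition; fitted in both directions against DMSO so loss or gain of signal counts.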 The following applies: primary human HUVEC with PBMC. In short, it runs like this: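 HUVEC + PBMC co-culture, LPS-stimulated; compound 24 h. 10% TCA fix, 0.1% SRB stain, A560. Bidirectional fit vs DMSO.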
Read-out in assay [18]: Vascular cell adhesion molecule 1 (VCAM1), VCAM1 (gene 7412)
Put plainly: BSK_hDFCGF_VCAM1: BioMAP Diversity Plus: hDFCGF Assay for Vascular cell adhesion molecule 1 (VCAM1) Biomarker Activity (AID 2283065).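 For AC50: VCAM-1 protein level quantified by ELISA after 24 h chemical exposure.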 The settings on record: primary human foreskin fibroblasts; actives raise or lower the signal. In short, it runs like this:
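ELISA read-out of VCAM-1 on human skin fibroblasts, 24 h post-dose; gain or loss of signal fitted bidirectionally against DMSO baseline.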

Read-out in assay [19]: urokinase plasminogen activator (uPA), PLAU (gene 5328)
Put plainly: BSK_KF3CT_uPA: BioMAP Diversity Plus: KF3CT Assay for urokinase plasminogen activator (uPA) Biomarker Activity (AID 2283075). The following applies: primary human keratinocytes with fibroblasts; actives raise or lower the signal. A digest of the protocol:
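Primary human keratinocyte/foreskin fibroblast co-culture exposed to chemical; uPA measured by ELISA at 24 h. Bidirectional fit versus DMSO, with parallel SRB total-protein staining for cytotoxicity.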

The source holds several records for some structures; these can differ, active in one and inactive in another. Active and inactive are the calls of the source. Rule for the calls: active = hit-call score of the fitted dose curve at least 0.9, where 1 is the maximum; inactive = score below 0.9.

Sequence of E-selectin (Homo sapiens) (P16581 whole entry, looked up): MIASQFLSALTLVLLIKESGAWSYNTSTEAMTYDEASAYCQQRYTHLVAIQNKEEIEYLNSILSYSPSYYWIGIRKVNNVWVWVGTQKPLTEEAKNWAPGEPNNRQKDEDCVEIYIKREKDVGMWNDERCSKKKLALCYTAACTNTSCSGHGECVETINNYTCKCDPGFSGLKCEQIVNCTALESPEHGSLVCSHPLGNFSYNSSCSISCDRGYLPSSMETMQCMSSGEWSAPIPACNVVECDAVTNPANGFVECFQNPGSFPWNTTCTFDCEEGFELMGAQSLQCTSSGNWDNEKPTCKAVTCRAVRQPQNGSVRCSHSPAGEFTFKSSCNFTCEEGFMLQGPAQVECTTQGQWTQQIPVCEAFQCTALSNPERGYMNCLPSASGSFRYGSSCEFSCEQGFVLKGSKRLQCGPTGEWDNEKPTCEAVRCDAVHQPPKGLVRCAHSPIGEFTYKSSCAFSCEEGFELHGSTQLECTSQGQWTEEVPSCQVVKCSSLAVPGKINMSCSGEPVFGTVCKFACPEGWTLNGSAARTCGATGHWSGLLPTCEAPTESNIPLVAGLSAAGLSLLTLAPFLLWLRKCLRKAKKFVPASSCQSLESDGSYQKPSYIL

For the molecule `CCC1(c2ccccc2)C(=O)N=C(O)NC1=O` (configuration not stated), the outcome in assay [1], in assay [2], in assay [3], in assay [4], in [5] and in assay [6] was inactive. Also, the result in [7], in [8], in assay [9], in [10], in assay [11] and in assay [12] was inactive. The outcome is “inactive” in assay [13]; “inactive” in [14]; “inactive” with CD40, CD40 (gene 958); “inactive” in [15]; “inactive” in [16]; “inactive” in assay [17].

As usually defined, the AC50 is the midpoint of the concentration-response curve, whichever way the signal moves. Turning to `CCCCN(CCCC)SN(C)C(=O)Oc1cccc2c1OC(C)(C)C2`, the AC50 in [1] was 7.15 µM (active); in [2], 9.64 µM (active); in [3] it was 12.4 µM (active); in [4], 13.2 µM (active); in assay [18], 5.54 µM (active); in assay [6] it was 8.57 µM (active). Further, the AC50 in assay [14] is 13.8 µM (active); in the assay with CD40, CD40 (gene 958), 20 µM (active); in assay [15], 30.8 µM (active); in assay [16], 30.9 µM (active); in assay [17] it was 28.4 µM (active). In addition, the result in assay [7], in [8], in assay [9], in [10], in assay [11] and in [12] was inactive. Further, in [13], the result was inactive.

As for `O=C(O)C(F)(F)OC(F)(F)C(F)(F)OC(F)(F)F`, the result in assay [1], in assay [2], in assay [3], in [4], in [18] and in [6] was inactive. The outcome in [7], in assay [8], in [9], in [10], in assay [11] and in assay [13] was inactive. In addition, the outcome in assay [14] was “inactive”; in the assay with CD40, CD40 (gene 958), “inactive”; in assay [15], “inactive”; in assay [16], “inactive”; in [17] it was “inactive”. In addition, the concentration at half-maximal activity (AC50) in assay [10] is 47.7 µM (active).

Regarding `c1cc2c3c(cccc3c1)CC2`, the outcome in assay [1], in [2], in [3], in assay [4], in assay [5] and in assay [6] was inactive. The result in assay [7], in assay [8], in [9], in assay [10], in assay [11] and in [12] was inactive. Moreover, the outcome in assay [13] is “inactive”; in assay [14] it was “inactive”; in [19] it was “inactive”; with CD40, CD40 (gene 958) it was “inactive”; in [15], “inactive”; in assay [16], “inactive”. Further, the result in assay [17] was inactive.

Regarding `O=[N+]([O-])c1ccccc1`, the result in assay [1], in assay [2], in [3], in assay [4], in assay [5] and in [6] was inactive. In addition, the result in assay [7], in assay [8], in assay [9], in assay [10], in [11] and in [12] was inactive. The outcome was “inactive” in [14]; “inactive” with CD40, CD40 (gene 958); “inactive” in assay [15]; “inactive” in assay [16]; “inactive” in assay [17].

Take `CC(O)C(F)(F)C(F)(F)F` (configuration not stated): the result in assay [1], in assay [2], in [3], in assay [4], in assay [5] and in assay [6] was inactive. Further, the outcome in assay [7], in [8], in assay [9], in [10], in assay [11] and in assay [13] was inactive. The outcome was “inactive” in [14]; “inactive” in assay [19]; “inactive” in the assay with CD40, CD40 (gene 958); “inactive” in assay [15]; “inactive” in assay [16]; “inactive” in [17].

Turning to `CCCCN(CCCC)N=O`, the result in assay [1], in [2], in assay [3], in assay [4], in assay [18] and in [6] was inactive. Besides, the outcome in assay [7], in assay [8], in assay [9], in [10], in assay [11] and in assay [12] was inactive. Further, the outcome in assay [13] is “inactive”; in assay [14], “inactive”; in assay [19] it was “inactive”; with CD40, CD40 (gene 958), “inactive”; in assay [15] it was “inactive”; in [16], “inactive”. Further, the result in [17] was inactive.

(Values after PubChem BioAssay (EPA / NIEHS).)
